Results filed as inconclusive are left out. Calls of active or inactive are those of the source. The call rests on the fitted dose curve; in most records, active means well fitted cell-killing curve with a large enough effect; inconclusive means small, poorly fitted or top-dose-only effect, or effect the other way; inactive means flat fitted curve, though single readings scatter. Numbered stars: 1 amine (or outer) side, 2 acyl side, 3 side chain; on linkers, the order of the positions; unused ones are H or OH. Bridge positions count the residues as written; N and C are the ends. Square brackets hold non-standard residues; d marks the D form. Peptide text beside a SMILES is read from it. I, II: the chains in the order shown. Actinocin(9to1) = Cc1c2oc3c(C)ccc(C(=O)[*:1])c3nc-2c(C(=O)[*:2])c(N)c1=O; NMeV = CN[C@H](C(=O)O)C(C)C; Sar = CNCC(=O)O
Potency means the concentration at half of the fitted maximal effect.

This assay can be described thus: S16 Schwann cell viability assay (CellTiter-Glo assay) (AID 624031). Further: nearly all actives have a fitted effect of over 70% in size.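 On activity change, negative = cytotoxicity: cellular ATP luminescence as a viability measure.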 Particulars: S16 rat Schwann cells viability, 24 h; series mostly up to 57.5 µM; activity change, negative = cytotoxicity: at the top concentration. The source says: Charcot-Marie-Tooth-Association [CMTA]
National Center for Advancing Translational Sciences [NCATS]
Charcot-Marie-Tooth (CMT) disease was first characterized by Jean-Martin Charcot and Pierre Marie in France and, independently, by Howard Henry Tooth in England in 1886. CMT is one of the most common inherited neurological diseases, affecting approximately 1 in 2,500 Americans. […] The most prevalent type of CMT is known as CMT1A and caused by a duplication of the PMP22 gene which leads to over-expression of this protein. PMP22 is a glycosylated intrinsic membrane protein accounting for 2-5% of the myelin protein content, and its over-expression results in demyelination and subsequently axonal loss.
A pair of cellular transcription-based assays was developed in the S16 rat Schwann cell lines (Hai, M., et al., 2002) stably transfected with orthogonal reporters - firefly luciferase (Fluc) and beta-lactamase (beta-Lac) - whose expression is driven by an intronic regulatory element of the PMP22 gene (Jones, E.A., et al., 2011) to recapitulate endogenous expression of PMP22. A comprehensive library of approved drugs, the NCGC Pharmaceutical Collection (Huang, R., et al., 2011), was screened in the cross-validating platform of the orthogonal reporter assays to identify drug modulators inhibitory towards PMP22 expression.
A set of counter-screens was devised to address non-specific activity of the library. An ATP-dependent CellTiter-Glo assay (developed by Promega Corp) was utilized to control cell viability. In addition, biochemical Fluc enzyme assay was performed to assess direct inhibition of the Fluc enzymatic activity.
Hai, M., Muja, N., DeVries, G.H., Quarles, R.H. and Patel, P.I. Comparative analysis of Schwann cell lines as model systems for myelin gene transcription studies. J Neurosci Res, 2002. 69(4): pp 497-508
Huang, R., Southall, N., Wang, Y., Yasgar A., Shinn P., Jadhav, A. , Nguyen, D.-T. and Austin, C.P., The NCGC pharmaceutical collection: a comprehensive resource of clinically approved drugs enabling repurposing and chemical genomics. Sci Transl Med, 2011. 3(80): p. 80ps16.
Native S16 cells were seeded in white solid-bottom 1536 well plates at between 500-750 cells/6uL in DMEM medium containing 10% FBS, w/o phenol red. After overnight incubation at 37 degree Celsius/5% C02, 23 nL of compounds or DMSO were delivered to each well using a pin tool, followed by 24h-incubation at 37 degree Celsius/5% C02. Then one volume of CellTiter-Glo assay reagent (Promega) was added to each well for cell viability measured by a ViewLux plate reader (PerkinElmer). The % activity was determined by normalizing to the average readings from wells containing no cells relative to DMSO-treated cells (0% Activity). The concentration-effect curves were then classified based on curve quality (r2), response magnitude and degree of measured activity.
As to `Cc1ccc(C(=O)C(C)CN2CCCCC2)cc1` (stereo not given), the “activity change, negative = cytotoxicity” value is -1.82% (inactive).

Consider `CC(=O)Nc1c(I)cc(I)c(C(=O)O)c1I`, for which the “activity change, negative = cytotoxicity” value was -11.8% (inactive).

Take `COc1ccc(C2C(=O)c3ccccc3C2=O)cc1`: the “activity change, negative = cytotoxicity” value is 3.24% (inactive).

Turning to `Oc1ccc(Cl)cc1Sc1cc(Cl)ccc1O`, the “activity change, negative = cytotoxicity” value was -1.07% (inactive).

`NCCCC[C@H](N[C@@H](CCc1ccccc1)C(=O)O)C(=O)N1CCC[C@H]1C(=O)O`: the “activity change, negative = cytotoxicity” value was 0.93% [at 25.7 µM] (inactive).

With `CC(=O)Oc1ccc(C(c2ccc(OC(C)=O)cc2)c2ccccn2)cc1`, the “activity change, negative = cytotoxicity” value was 1.01% (inactive).

With `Cc1cc(=O)n(-c2ccccc2)n1C`, the “activity change, negative = cytotoxicity” value is -13% (inactive).

For the molecule `Cc1cc(O)c(C(C)C)cc1Cl`, the “activity change, negative = cytotoxicity” value was 11.3% (inactive).

Turning to `CCCCCCCCCCCCCCCC[N+](C)(C)CC`, the Potency was 32.2 µM (active).

As for `CC(=O)OCC(=O)NCCCOc1cccc(CN2CCCCC2)c1`, the “activity change, negative = cytotoxicity” value was -2.97% (inactive).

`CCN(CC)CCOC(=O)C(c1ccccc1)C1CCCCC1` (stereo not given): the “activity change, negative = cytotoxicity” value was -19.1% (inactive).

With `O=C(CCN1CCC(c2ccccc2)C1)c1ccc2c(c1)OCCO2` (stereo not given), the Potency was 28.7 µM (active).

Turning to `CCCCCCCCCCCCCCCCOP(=O)([O-])OCC[N+](C)(C)C`, the “activity change, negative = cytotoxicity” value was -15.4% (inactive).

Turning to `Nc1ccc(C(=O)O)cc1`, the “activity change, negative = cytotoxicity” value is 2.94% (inactive).

`O=C(O)c1cc2cc(Cc3cccnc3)ccc2o1`: the “activity change, negative = cytotoxicity” value was 1.73% (inactive).

Consider `O=C(OCCOCCO)c1ccccc1Nc1cccc(C(F)(F)F)c1`, for which the “activity change, negative = cytotoxicity” value is -20.5% [at 25.7 µM] (inactive).

`CN1CCC(=C2c3ccccc3Sc3ccccc32)CC1`: the Potency is 28.7 µM (active).

Consider `CN=C(NC#N)Nc1ccc(C2=NNC(=O)CC2C)cc1` (stereo not given), for which the “activity change, negative = cytotoxicity” value is 1.06% (inactive).

As to `CCCCC1=NC2(CCCC2)C(=O)N1Cc1ccc(-c2ccccc2-c2nn[nH]n2)cc1`, the “activity change, negative = cytotoxicity” value is 2.74% (inactive).

Take `C[C@@H]1C[C@H]2[C@@H]3CCC4=CC(=O)C=C[C@]4(C)[C@@]3(F)[C@@H](O)C[C@]2(C)[C@H]1C(=O)CO`: the “activity change, negative = cytotoxicity” value is 0.17% (inactive).

In the case of `Cc1c2oc3c(C)ccc(C(=O)N[C@@H]4C(=O)N[C@H](C(C)C)C(=O)N5CCC[C@H]5C(=O)N(C)CC(=O)N(C)[C@@H](C(C)C)C(=O)O[C@@H]4C)c3nc-2c(C(=O)N[C@@H]2C(=O)N[C@H](C(C)C)C(=O)N3CCC[C@H]3C(=O)N(C)CC(=O)N(C)[C@@H](C(C)C)C(=O)O[C@@H]2C)c(N)c1=O` (I: T[dV]P[Sar][NMeV] / II: T[dV]P[Sar][NMeV]; ester I:1-I:C, II:1-II:C; linker I:N-II:N via Actinocin(9to1)), the “activity change, negative = cytotoxicity” value is 0% (inactive).

With `CCCCCCc1ccc(O)cc1O`, the “activity change, negative = cytotoxicity” value is -4.08% (inactive).

With `C#C[C@]1(O)CC[C@H]2[C@@H]3CCc4cc(OC5CCCC5)ccc4[C@H]3CC[C@@]21C`, the Potency is 32.2 µM (active).

As for `COC(=O)[C@H]1[C@H]2C[C@H]3c4[nH]c5ccccc5c4CCN3C[C@H]2CC[C@@H]1O`, the “activity change, negative = cytotoxicity” value is -0.0273% (inactive).

As to `C[C@]12CC[C@@H]3c4ccc(O)cc4CC[C@H]3[C@@H]1CC[C@@H]2O`, the “activity change, negative = cytotoxicity” value was -7.44% (inactive).

As for `CN=C(NC#N)NCCSCc1csc(N=C(N)N)n1`, the “activity change, negative = cytotoxicity” value is -7.89% (inactive).

For `N[C@H](Cc1c[nH]c2ccccc12)C(=O)O`, the “activity change, negative = cytotoxicity” value is 6.49% (inactive).

For `O=c1c(-c2ccccc2)c1-c1ccccc1`, the “activity change, negative = cytotoxicity” value was -8.63% (inactive).

For `Nc1ccc(C(=O)Nc2ccccc2N)cc1`, the “activity change, negative = cytotoxicity” value was -25.2% (inactive).

As for `c1ccc(-c2ccc(C(c3ccccc3)n3ccnc3)cc2)cc1` (stereo not given), the “activity change, negative = cytotoxicity” value was -2.01% (inactive).

For `CCCOC(C(=O)OC1CCN(C)CC1)(c1ccccc1)c1ccccc1`, the “activity change, negative = cytotoxicity” value is -5.17% (inactive).

In the case of `Cc1cccn2c(=O)c(-c3nnn[nH]3)cnc12`, the “activity change, negative = cytotoxicity” value was 1.33% (inactive).

Consider `O=C(Nc1ccc(Cl)c(Cl)c1)C1CC1`, for which the “activity change, negative = cytotoxicity” value is -23.4% (inactive).

As to `COc1cccc2c1C(=O)c1c(O)c3c(c(O)c1C2=O)C[C@@](O)(C(C)=O)C[C@@H]3O[C@H]1C[C@H](N)[C@H](O)[C@H](C)O1`, the “activity change, negative = cytotoxicity” value is -18.3% (inactive).

Turning to `CCn1cc(C(=O)O)c(=O)c2cnc(N3CCCC3)nc21`, the “activity change, negative = cytotoxicity” value was 10.1% [at 25.7 µM] (inactive).

On to `COC1=CC(=O)C[C@@H](C)[C@]12Oc1c(Cl)c(OC)cc(OC)c1C2=O`, for which the “activity change, negative = cytotoxicity” value was -0.869% (inactive).

Turning to `CCCCCCCCCCCCCCNCCO`, the “activity change, negative = cytotoxicity” value is -5.61% (inactive).

As for `C#C[C@]1(OC(C)=O)CC[C@H]2[C@@H]3CCC4=C[C@@H](OC(C)=O)CC[C@@H]4[C@H]3CC[C@@]21C`, the “activity change, negative = cytotoxicity” value was -13% (inactive).

For the molecule `Oc1ccc(Cl)c2cccnc12`, the “activity change, negative = cytotoxicity” value is -30% (inactive).

Turning to `CCN1CCN(c2cc3c(cc2F)c(=O)c(C(=O)O)cn3C2CC2)CC1`, the “activity change, negative = cytotoxicity” value was -5.09% (inactive).

Values taken from PubChem BioAssay (NCATS).
